Measured values reported in the supplement of paper PMC10849652.
The full data set covers some 7,900 targets. This sample favours those with a hit. About 0.6% of all pairs of compound and target were hits. Values without a mark were called inactive.

What was measured:
Assay in all cases: log2 fold change, soluble protein after heating vs DMSO (PISA); higher = thermal stabilisation; K562 cells, 10 uM, 30 min; active = over 0.2 and 3.5 SD of the protein, either way, in both replicates (recomputed)
[1] = compound: C#Cc1cccc(Nc2ncnc3cc(OCCOC)c(OCCOC)cc23)c1 [erlotinib]
Outline: (§1)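 For each measurement, 10 μM compound was applied for 30 min to K562 cells at 2×10^6 cells/mL. Aliquots were heated for 3 min across 48°C-58°C, pooled, and extracted in PBS with 0.5% NP-40 at 4°C; the supernatant after 21,000xg for 90 min was soluble protein. This was quantified by TMTpro 16plex LC-MS/MS with channel sums equalised, and thermal stability was reported relative to control samples from duplicates, on a log2 fold-change scale.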

[2] = compound: C1=CC(=C(C=C1Cl)C2=NC3=NC=CN=C3C(=N2)NC4=CC=NC=C4)F
Outline: as §1

[3] = compound: C1=CC(=CC=C1C2=NC3=C(N2)C=C(C=C3)C(=O)N)OC4=CC=C(C=C4)Cl
Outline: as §1

[4] = compound: C1=CC2=NC=CN=C2C=C1/C=C/3\C(=O)NC(=O)S3
Outline: as §1

[5] = compound: C1COCCN1CCN2C3=CC=CC=C3N=C2NC(=O)C4=CC(=CC=C4)[N+](=O)[O-] [IRAK-1-4 Inhibitor I]
Outline: as §1

[6] = compound: C=CC(=O)N1CCC[C@@H](n2nc(-c3ccc(Oc4ccccc4)cc3)c3c(N)ncnc32)C1 [ibrutinib]
Outline: as §1

[7] = compound: CC(C)(O)CC(=O)NCCn1ccc2ncnc(Nc3ccc(Oc4cccc(C(F)(F)F)c4)c(Cl)c3)c21
Outline: as §1

[8] = compound: CC(C)C1=C2N=C(C=C(N2N=C1)NCC3=CC=CC=C3)NCCCCCCN
Outline: as §1

[9] = compound: CC(C)N(C[C@H]1O[C@@H](n2cnc3c(N)ncnc32)[C@H](O)[C@@H]1O)[C@H]1C[C@@H](CCc2nc3cc(C(C)(C)C)ccc3[nH]2)C1 [pinometostat]
Outline: as §1

[10] = compound: C1=CC=C(C=C1)C2=NC(=C(N2)C3=CC=NC=C3)C4=CC(=C(C=C4)Cl)O
Outline: as §1

[11] = compound: CC(C)(C)Cn1c(N)nc2ccc(-c3[nH]c(C(C)(C)C)nc3-c3ccc(F)cc3)nc21 [ralimetinib]
Outline: as §1

[12] = compound: CC(C)C[C@@H](C=O)NC(=O)[C@H](CC(C)C)NC(=O)[C@H](CC(C)C)NC(=O)OCc1ccccc1
Outline: as §1

[13] = compound: C/C(=N\NC(=O)C1=CC(=CC=C1)S(=O)(=O)N2CCOCC2)/C3=C(C=CC(=C3)Cl)O
Outline: as §1

[14] = compound: C1=CC2=C(C=CC(=C2)/C=C\3/C(=O)NC(=NCC4=CC=CS4)S3)N=C1
Outline: as §1

[15] = compound: C1=CC=C2C(=C1)C3=NNC4=CC=CC(=C43)C2=O
Outline: as §1

[16] = compound: C1CCN(C1)C(=O)NC2=CC=CC(=C2)NC3=NC=C(C(=N3)NCCC4=CN=CN4)Br
Outline: as §1

[17] = compound: C1CN(CCC1(CC2=CC=C(C=C2)Cl)N)C3=NC=NC4=C3C=CN4
Outline: as §1

[18] = compound: CC(=O)c1cnc2ccc(-c3cc(Cl)c(O)c(Cl)c3)nc2c1N[C@H]1CC[C@H](CN(C)C)CC1
Outline: as §1

[19] = compound: CC1=C(C2=C(C=C1)C(=O)C3=CC=CC=C3N2CCCN)C
Outline: as §1

[20] = compound: CC1=C(C(CC(=O)N1)C2=CC=C(C=C2)C(F)(F)F)C(=O)NC3=C(C=C4C(=C3)C=NN4)F
Outline: as §1

UniProt Q9UPY8, sequence (Q9UPY8 whole entry, looked up): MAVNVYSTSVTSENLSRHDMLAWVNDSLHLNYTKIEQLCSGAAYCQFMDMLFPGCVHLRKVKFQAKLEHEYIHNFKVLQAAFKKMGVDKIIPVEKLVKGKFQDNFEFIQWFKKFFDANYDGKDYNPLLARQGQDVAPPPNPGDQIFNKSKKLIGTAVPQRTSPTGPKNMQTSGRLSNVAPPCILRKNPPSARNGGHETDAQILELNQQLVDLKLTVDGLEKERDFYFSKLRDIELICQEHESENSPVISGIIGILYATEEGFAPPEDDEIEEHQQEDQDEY
UniProt O60291, sequence (O60291 whole entry, looked up): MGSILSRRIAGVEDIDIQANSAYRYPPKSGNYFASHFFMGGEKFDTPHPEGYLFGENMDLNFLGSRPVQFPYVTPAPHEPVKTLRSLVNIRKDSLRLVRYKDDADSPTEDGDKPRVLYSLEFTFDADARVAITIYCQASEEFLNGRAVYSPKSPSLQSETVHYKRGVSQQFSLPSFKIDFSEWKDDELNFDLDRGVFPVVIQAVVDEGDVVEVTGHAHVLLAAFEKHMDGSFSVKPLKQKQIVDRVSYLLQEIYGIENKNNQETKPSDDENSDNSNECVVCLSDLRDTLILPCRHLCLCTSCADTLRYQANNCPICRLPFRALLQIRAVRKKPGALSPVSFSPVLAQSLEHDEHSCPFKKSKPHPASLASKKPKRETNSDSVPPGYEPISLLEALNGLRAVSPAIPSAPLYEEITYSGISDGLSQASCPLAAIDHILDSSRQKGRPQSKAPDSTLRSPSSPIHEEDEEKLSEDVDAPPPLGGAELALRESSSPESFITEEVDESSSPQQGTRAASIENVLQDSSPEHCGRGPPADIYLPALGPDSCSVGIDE
UniProt Q2M2Z5, sequence (Q2M2Z5 whole entry, looked up): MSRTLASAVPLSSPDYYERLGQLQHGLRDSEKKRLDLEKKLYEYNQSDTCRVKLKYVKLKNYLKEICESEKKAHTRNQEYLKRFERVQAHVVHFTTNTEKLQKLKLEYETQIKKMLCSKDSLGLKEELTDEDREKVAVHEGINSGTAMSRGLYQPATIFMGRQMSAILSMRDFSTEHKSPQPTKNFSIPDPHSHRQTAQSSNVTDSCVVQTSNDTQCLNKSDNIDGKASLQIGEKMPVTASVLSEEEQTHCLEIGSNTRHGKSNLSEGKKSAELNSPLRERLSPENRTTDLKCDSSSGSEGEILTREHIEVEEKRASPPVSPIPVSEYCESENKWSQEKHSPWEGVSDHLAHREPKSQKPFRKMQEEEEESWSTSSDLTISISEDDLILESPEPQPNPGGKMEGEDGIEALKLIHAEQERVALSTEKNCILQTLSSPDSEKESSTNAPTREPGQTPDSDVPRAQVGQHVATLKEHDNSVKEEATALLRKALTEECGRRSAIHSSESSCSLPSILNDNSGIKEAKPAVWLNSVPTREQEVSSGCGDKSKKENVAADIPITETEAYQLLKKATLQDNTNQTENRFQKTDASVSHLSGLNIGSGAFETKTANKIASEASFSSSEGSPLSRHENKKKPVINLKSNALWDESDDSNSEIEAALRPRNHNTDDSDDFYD
UniProt O95279, sequence (O95279 whole entry, looked up): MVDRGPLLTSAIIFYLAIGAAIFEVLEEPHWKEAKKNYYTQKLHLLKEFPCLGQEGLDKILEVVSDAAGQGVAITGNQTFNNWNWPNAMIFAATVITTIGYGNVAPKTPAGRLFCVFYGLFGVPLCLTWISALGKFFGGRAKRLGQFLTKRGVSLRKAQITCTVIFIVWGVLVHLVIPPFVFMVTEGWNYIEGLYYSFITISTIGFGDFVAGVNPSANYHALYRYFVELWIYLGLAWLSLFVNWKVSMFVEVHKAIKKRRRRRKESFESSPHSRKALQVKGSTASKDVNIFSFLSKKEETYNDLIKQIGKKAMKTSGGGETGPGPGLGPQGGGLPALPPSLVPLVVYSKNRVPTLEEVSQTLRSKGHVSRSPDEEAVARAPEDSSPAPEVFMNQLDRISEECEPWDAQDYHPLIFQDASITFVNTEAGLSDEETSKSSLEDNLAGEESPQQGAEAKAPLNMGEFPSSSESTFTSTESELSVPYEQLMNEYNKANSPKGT
UniProt Q9P244, sequence (Q9P244 whole entry, looked up): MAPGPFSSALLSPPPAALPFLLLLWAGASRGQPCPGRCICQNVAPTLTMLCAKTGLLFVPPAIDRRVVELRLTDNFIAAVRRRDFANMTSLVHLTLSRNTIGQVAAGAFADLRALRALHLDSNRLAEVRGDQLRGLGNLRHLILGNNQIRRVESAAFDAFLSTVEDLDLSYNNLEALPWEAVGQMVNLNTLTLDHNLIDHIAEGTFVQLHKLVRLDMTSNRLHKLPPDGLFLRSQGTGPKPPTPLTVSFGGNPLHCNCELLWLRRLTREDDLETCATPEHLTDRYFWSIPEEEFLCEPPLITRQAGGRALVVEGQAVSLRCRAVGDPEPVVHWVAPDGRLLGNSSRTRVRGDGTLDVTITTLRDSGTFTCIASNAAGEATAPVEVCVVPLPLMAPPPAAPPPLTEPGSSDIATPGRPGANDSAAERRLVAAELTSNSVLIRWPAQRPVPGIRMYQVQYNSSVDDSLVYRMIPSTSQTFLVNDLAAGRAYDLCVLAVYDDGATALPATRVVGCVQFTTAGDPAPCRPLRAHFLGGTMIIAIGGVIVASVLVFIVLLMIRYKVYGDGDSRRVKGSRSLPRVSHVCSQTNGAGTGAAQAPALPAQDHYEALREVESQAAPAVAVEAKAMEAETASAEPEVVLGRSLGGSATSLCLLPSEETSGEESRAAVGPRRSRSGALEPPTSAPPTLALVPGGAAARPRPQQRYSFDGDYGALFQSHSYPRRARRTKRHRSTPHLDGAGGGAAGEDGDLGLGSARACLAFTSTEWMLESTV
UniProt Q9NX70, sequence (Q9NX70 whole entry, looked up): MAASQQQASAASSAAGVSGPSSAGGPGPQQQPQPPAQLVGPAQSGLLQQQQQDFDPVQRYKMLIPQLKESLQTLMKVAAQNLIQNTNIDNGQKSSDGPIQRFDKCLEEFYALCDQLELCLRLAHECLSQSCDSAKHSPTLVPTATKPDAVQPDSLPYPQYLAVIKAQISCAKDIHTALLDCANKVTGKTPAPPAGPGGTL
UniProt Q5SW96, sequence (Q5SW96 whole entry, looked up): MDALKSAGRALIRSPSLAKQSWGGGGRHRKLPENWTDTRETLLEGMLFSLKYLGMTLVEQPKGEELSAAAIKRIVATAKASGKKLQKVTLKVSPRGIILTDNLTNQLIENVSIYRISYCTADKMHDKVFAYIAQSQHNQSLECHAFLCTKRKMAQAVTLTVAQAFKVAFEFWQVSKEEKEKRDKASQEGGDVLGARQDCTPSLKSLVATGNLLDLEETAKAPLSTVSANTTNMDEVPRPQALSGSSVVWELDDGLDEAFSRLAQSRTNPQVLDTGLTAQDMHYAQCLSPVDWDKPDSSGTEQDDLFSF
UniProt P28290, sequence (P28290 whole entry, looked up): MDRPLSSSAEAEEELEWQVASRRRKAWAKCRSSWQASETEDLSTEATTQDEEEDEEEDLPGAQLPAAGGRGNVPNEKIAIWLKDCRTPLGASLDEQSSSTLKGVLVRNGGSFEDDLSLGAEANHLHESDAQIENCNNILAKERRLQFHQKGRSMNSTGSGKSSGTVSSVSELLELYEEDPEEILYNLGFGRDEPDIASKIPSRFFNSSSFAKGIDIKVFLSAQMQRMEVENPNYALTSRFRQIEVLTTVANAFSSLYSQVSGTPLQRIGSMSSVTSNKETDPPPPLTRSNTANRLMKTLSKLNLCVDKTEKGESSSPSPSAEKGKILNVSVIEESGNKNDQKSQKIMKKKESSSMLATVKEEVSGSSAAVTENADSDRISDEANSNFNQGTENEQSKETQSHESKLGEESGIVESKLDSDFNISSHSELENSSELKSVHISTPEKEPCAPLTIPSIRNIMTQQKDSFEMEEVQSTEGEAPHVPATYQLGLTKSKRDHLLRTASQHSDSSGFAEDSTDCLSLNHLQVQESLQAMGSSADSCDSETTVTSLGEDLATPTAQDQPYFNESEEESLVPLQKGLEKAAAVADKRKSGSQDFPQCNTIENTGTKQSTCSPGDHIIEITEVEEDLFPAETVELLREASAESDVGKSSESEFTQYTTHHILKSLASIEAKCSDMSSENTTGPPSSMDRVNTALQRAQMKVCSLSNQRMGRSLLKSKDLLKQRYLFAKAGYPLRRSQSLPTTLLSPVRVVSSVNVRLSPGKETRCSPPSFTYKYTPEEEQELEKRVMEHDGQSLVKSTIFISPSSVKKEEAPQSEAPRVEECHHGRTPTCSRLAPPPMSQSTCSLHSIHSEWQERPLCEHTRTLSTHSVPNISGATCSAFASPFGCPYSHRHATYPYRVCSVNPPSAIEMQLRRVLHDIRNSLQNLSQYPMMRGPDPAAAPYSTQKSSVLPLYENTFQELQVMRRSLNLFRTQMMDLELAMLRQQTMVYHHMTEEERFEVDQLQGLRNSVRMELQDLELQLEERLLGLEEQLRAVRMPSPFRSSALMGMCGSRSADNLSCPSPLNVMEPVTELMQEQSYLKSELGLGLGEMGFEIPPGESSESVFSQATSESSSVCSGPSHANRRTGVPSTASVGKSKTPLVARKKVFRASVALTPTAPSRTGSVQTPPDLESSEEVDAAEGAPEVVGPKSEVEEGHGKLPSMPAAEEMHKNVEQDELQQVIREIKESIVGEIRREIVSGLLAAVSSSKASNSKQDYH
UniProt O43934, sequence (O43934 whole entry, looked up): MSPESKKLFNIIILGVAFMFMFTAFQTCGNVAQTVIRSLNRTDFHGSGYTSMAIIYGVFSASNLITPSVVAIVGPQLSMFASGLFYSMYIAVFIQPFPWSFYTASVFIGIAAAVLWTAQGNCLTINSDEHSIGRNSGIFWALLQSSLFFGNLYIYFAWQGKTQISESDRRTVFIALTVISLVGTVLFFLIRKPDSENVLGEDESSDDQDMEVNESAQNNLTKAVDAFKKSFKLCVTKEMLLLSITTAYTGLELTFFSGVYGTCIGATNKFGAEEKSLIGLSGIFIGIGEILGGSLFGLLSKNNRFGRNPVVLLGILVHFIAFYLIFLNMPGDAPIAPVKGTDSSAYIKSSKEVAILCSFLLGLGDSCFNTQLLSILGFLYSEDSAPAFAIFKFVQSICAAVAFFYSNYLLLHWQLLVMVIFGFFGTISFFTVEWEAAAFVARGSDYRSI

Row | Target | log2 fold change [1] | log2 fold change [2] | log2 fold change [3] | log2 fold change [4] | log2 fold change [5] | log2 fold change [6] | log2 fold change [7] | log2 fold change [8] | log2 fold change [9] | log2 fold change [10] | log2 fold change [11] | log2 fold change [12] | log2 fold change [13] | log2 fold change [14] | log2 fold change [15] | log2 fold change [16] | log2 fold change [17] | log2 fold change [18] | log2 fold change [19] | log2 fold change [20]
1 | KCNK5 (UniProt O95279) | -0.101 | -0.128 | 0.077 | 0.095 | -0.033 | 0.019 | -0.209 | -2.03 (active) | 0 |  |  |  |  |  |  |  |  |  |  | 
2 | LDLRAP1 (UniProt Q5SW96) | -0.017 |  | 0.252 | 0.199 | 0.013 | -0.177 |  | -0.541 (active) | 0.318 | -0.118 | -0.032 | 0.028 |  |  |  |  |  |  |  | 
3 | MGRN1 isoform 2 (UniProt O60291) | 0.016 |  | 0 | 0.004 | 0.062 | -0.003 |  | -0.225 | 0.041 | -0.095 | -0.015 | 0.114 | 0.079 | -0.544 (active) | 0.073 | 0.008 | 0.227 | 0.116 | -0.098 | 
4 | LRFN1 (UniProt Q9P244) | 0.059 | -0.028 | 0 | 0.004 | 0.105 | -0.018 | 0.073 | 0.107 | 0.029 | -0.038 | -0.009 | 0.061 |  |  |  | -0.1 | 0.052 |  | 0.008 | 
5 | MFSD11 (UniProt O43934) |  | 0.007 |  | 0.043 | 0.015 | 0.006 | -0.008 |  | -0.009 |  |  |  | 0.001 | 0.047 | -0.067 | 0.06 | 0.219 | -0.029 | 0.095 | 0.031
6 | MCM10 (UniProt Q7L590) | -0.066 | 0.205 | 0.039 | -0.054 | 0.096 | 0.018 | -0.115 | 0.015 | -0.108 |  |  |  |  |  |  | -0.153 | 0.125 |  | -0.037 | 0.07
7 | MAPRE3 isoform 2 (UniProt Q9UPY8) |  |  |  |  | -0.384 |  |  |  | -0.101 |  |  |  | -0.003 | -0.18 | -0.073 | 0.012 | -0.097 | -0.139 | 0.109 | 0.029
8 | KIZ (UniProt Q2M2Z5) |  |  |  |  | -0.075 |  |  |  | 0.099 | 0.103 | 0.06 | -0.107 | 0.018 | 0.077 | -0.01 |  |  | 0.039 |  | 
9 | IGFBP3 isoform 2 (UniProt P17936) |  | -0.094 |  |  | 0.115 |  | 0.196 |  | -0.004 |  |  |  | -0.18 | 0.049 | -0.172 | 0.032 | -0.057 | 0.097 | -0.095 | 
10 | ITPRID2 (UniProt P28290) | 0.022 | -0.133 | -0.268 |  | 0.004 |  | 0.238 | -0.686 (active) | 0.03 | -0.213 | -0.025 | 0.063 |  |  |  |  |  |  |  | 
11 | MED29 (UniProt Q9NX70) | -0.016 |  | 0.062 |  |  |  |  | -0.038 |  |  |  |  | 0.008 | -0.089 | -0.015 |  |  | -0.215 |  | -0.08
